Common to all, as to assay: MAPPIT interaction score (arbitrary units); higher = stronger binary interaction signal, active = hit call of the paper
One assay concerns the target GluRIIC. The settings on record: MAPPIT configuration: N-N; pair source set: Lit-BS-16.
A further assay deals with Gs1. The note with it: pair source set: RRS.
For another assay, the target named is HP5. The settings on record: MAPPIT configuration: N-N; pair source set: Curagen_low_conf.
For another assay, the target named is Hrb27C. The settings on record: MAPPIT configuration: N-N; pair source set: Lit-BM-16.
The next assay addresses GstD8. The note with it: MAPPIT configuration: N-N; pair source set: screen_1.
In the next assay the target is GstE4. The note with it: MAPPIT configuration: N-C; pair source set: RRS.
In another assay the target is PGRP-LE. The note with it: pair source set: Lit-BM-16.
In the next assay the target is Wee1. The settings on record: MAPPIT configuration: N-N; pair source set: Curagen_high_conf.
In a further assay the target is HP6. The note with it: MAPPIT configuration: N-N; pair source set: screen_1.
In another assay the target is Hn. The settings on record: MAPPIT configuration: N-N; pair source set: Curagen_high_conf.
The target of the next assay is jbug. The settings on record: MAPPIT configuration: N-C; pair source set: screen_3.
Another assay concerns the target Gnpnat. The settings on record: MAPPIT configuration: N-N; pair source set: screen_1.
A further assay concerns the target Jhbp2. The note with it: pair source set: RRS.
A further assay concerns the target Hmg-2. The note with it: MAPPIT configuration: N-C; pair source set: screen_3.

Values without a mark were called inactive.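 The calls were made as follows: active = MAPPIT score above the 99th percentile of random reference set scores in the same batch; inactive = at or below it.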
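Also: HEK293T cells with Epo stimulation, STAT-responsive firefly luciferase reporter, fold induction versus unstimulated cells divided by the larger fold induction of two negative controls lacking either bait or prey.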

B1: cora (protein)
chain: MPAEIKPSAPAEPETPTKSKPKSSSSSHGKPALARVTLLDGSLLDVSIDRKAIGRDVINSICAGLNLIEKDYFGLTYETPTDPRTWLDLEKPVSKFFRTDTWPLTFAVKFYPPEPSQLKEDITRYHLCLQVRNDILEGRLPCTFVTHALLGSYLVQSEMGDYDAEEMPTRAYLKDFKIAPNQTAELEDKVMDLHKTHKGQSPAEAELHYLENAKKLAMYGVDLHPAKDSEGVDIMLGVCASGLLVYRDKLRINRFAWPKILKISYKRHHFYIKIRPGEFEQYESTIGFKLANHRAAKKLWKSCVEHHTFFRLMTPEPVSKSKMFPVFGSTYRYKGRTQAESTNTPVDRTPPKFNRTLSGARLTSRSMDALALAEKEKVARKSSTLDHRGDRNADGDAHSRSPIKNKKEKDADKEAKLREKKQKEKEEKERKEREKRELEEKKKAEKAAKAALAAGAAAGAAVNGNDELNDSNKSDKSSGRRGVGIFSSGRKSKSGSPSKDGKDKSGKDKDKEVGRLGLVVTSGLGDNQQDQNLDEAARNAAKNRGSTTPGVTRQYEYAVDNDGNTSPTRKSYTPGGFRYDQDPNSRKSGADGQEQLSPTSQQKKIGLAFNYAPGNENALKETAEKLKAGQLSPRTQDKLNRGQLSPKSRAKLLQDPLLSPTTRAKLQGSAVDAAAVPLSDSQKRSYSPTKGPQGYSSGAPGSYKPISDPTADFLESQRYNKEPGYVGPSKADVAAGLAGAAGSKKPGSPTKTGKGAPGAAAAAAAGAAGAAAAAAKPKKRRVKIMVITSKFDPSTKRIDAENGSIEHSTGILDPATGLIDTKYGVIDPKKGTLEALNTKTGKKEVFQGDVDGKTGNLHLVSGVADPKTGRLDDTLGQIVCITPQDNPVVELTVITSRIDPATGKIDTVNGDVERSLGVLNLDTGLLDTKYGEINTRTGELKAIDPKSGKIVVSKNVKVDPGTGQITILGIVDPKTNKIDPNQGRLIEVGQQIDPIVEVTSLAGKFDSKRNIIDPKTAQVETSGGQFDPKAGKIDTKYGQIDLVKHTITFNDPKSGKTVTRDIKIEPTTGQIVLKNQVNPKNNKPDKDYARIISLRIVQQRVDPATKAPITEVSASKDKDIVVDPKSNQIWVPTGATDPATKEQQYISSSVDPKTGYVITIYGYLDPKTNEIKKQTKLDPNTIKIEPTSGKIYTATGEVDQATGEPLYAATQVDPESGEVYTKLARVDPKTGKIVIVRILLISKTDERGRPEEIDPSTCEIDPVSGRVLKFFNKTVYVYNMIDPVTGEIVQVDPNDPRFAGARTTVTHTMTLTGEIDPVTGRIKSEYGDIDPNTGDIDPATAVTDPVTGKLILNYAQIDPSHFGKQAQVQTTTETVPITRQQFFDGVKHISKGALRRDSEGSSDDDMTAQYGADQVNEILIGSPAGQAGGKLGKPVSTPTVVKTTTKQVLTKNIDGVTHNVEEEVRNLGTGEVTYSTQEHKADATPTDLSGAYVTATAVTTRTATTHEDLGKNAKTEQLEEKTVATTRTHDPNKQQQRVVTQEVKTTATVTSGDQYQRRDSVSSTSSGDSGTPIDGPYDGASVVRTDNQKSPLFTTSATTGPHVESTRVVLGEDTPGFSGHGEIISTQTVSSKTRTVETITYKTERDGIVETRVEQKITIQSDGDPIDHDKALAEAIQEATAMNPDMTVEKIEIQQQTQ
As for B1, the MAPPIT interaction score in the assay with GluRIIC is -0.379.

B2: cactin (protein)
chain: MPKEKSKHRHRSRSRERRDHRSPDPRSSRNRDRDREREREKDRDHRDHRDKERDQRREREKDKSRDKKREHKSRRRRSSSSSSSPSSSTSSSVPGAPRSPLVKSPMKLLQTLEARRLVEQKDRQRKKEELKAHETPEEKRARRLREKQAKEQRRRERMGWDNEYQTYSNEDNPFGDSNLTSTFHWGKKLEVEGLSNLSTKTVEVLSLQKQLENRRELEKVKKRRQERELERQVREDDLMMQQRAKEAVQFREWQRQEDQFHLEQARLRSEIRIRDGRAKPIDLLAQYVAAGNEPLEECLEMQMHEPYVLLNGLPVEELEDLLVDIKVYEELEQGKHIDFWNDMITIVQDELQRQQKLEAENSSLNQRRDGIHQAVVKDVADIFRGKNAQQLEEMRHRIEAKISGRADGVDISYWESLLSQLKAHMARARLRDRHQALLREKLSLLKRENDNETLQEKVAPQVKEEEMETQDAEDPEVEEGSPEDEEDPLNELRKTVRLYQAGNYSPRYIREEDFTGRRAQNEDVDEPEAEGLLYEEEDDERRTQRQRLLILHPERVDNNQLTPQELRMRNEAKQGMQGDEAEFSVETTLDAVPQLATDKYRPRKPRYFNRVHTGFEWNKYNQTHYDMDNPPPKIVQGYKFNIFYPDLMDKSQTPQYFLTPCADNGDFAVLRFHTGPPYEDIAFKIVNREWEFSYKRGFRCQFHNNIFQLWFHFKRYRYRR
As to B2, the MAPPIT interaction score is 0.448 with Gs1 (MAPPIT configuration: N-C) and 0.325 with Gs1 (MAPPIT configuration: N-N).

B3: ZIPIC (protein)
chain: MNCCICQFSVRVPKDIHTDTVGHPPVLISELVLQCTRGTNYVLTEESSTICKKCCEKLARYHKSIQIARKLRGEILELIHSPYMSKDHKQTSYKEDDLDRETTISKFDGNIEEAQQQDEEEQELESVGTTVTLVGPAGIVEEVAEEEHTFIIKQSEEEDEFHSVDLELDIDNEIIINEEEAHEVEEVAHEIEEVAHEIEEEDLLPHDKQEAQEEDFFKEDTMSDFDEHLDGAIEYIISDGEDQEQDNESSGEYTVNIQCPSCPEKFSSRRAYNVHTKREHFPGYVCDQCGKTLQSYSGFIGHLQNHEPVKQFACPVCPERFSRKFRLKHHMAWHSGETPYQCDVCSKRFVHKVALYKHKMIHDSETKRLECQVCGFKTRTKAHLERHMRSHTGDKPFACPVCNKRFSQMYNMKAHLREHESPGTNRHRRFHCSKCTHTFINEQNYDAHVQRDDCTPV
With B3, in the assay with HP5, the MAPPIT interaction score is 0.196.

B4: sqd (protein)
chain: MAENKQVDTEINGEDFTKDVTADGPGSENGDAGAAGSTNGSSDNQSAASGQRDDDRKLFVGGLSWETTEKELRDHFGKYGEIESINVKTDPQTGRSRGFAFIVFTNTEAIDKVSAADEHIINSKKVDPKKAKARHGKIFVGGLTTEISDEEIKTYFGQFGNIVEVEMPFDKQKSQRKGFCFITFDSEQVVTDLLKTPKQKIAGKEVDVKRATPKPENQMMGGMRGGPRGGMRGGRGGYGGRGGYNNQWDGQGSYGGYGGGYGGYGAGGYGDYYAGGYYNGYDYGYDGYGYGGGFEGNGYGGGGGGNMGGGRGGPRGGGGPKGGGGFNGGKQRGGGGRQQRHQPY
Consider B4, for which the MAPPIT interaction score with Hrb27C is -0.206.

B5: GstD1 (protein)
chain: MVDFYYLPGSSPCRSVIMTAKAVGVELNKKLLNLQAGEHLKPEFLKINPQHTIPTLVDNGFALWESRAIQVYLVEKYGKTDSLYPKCPKKRAVINQRLYFDMGTLYQSFANYYYPQVFAKAPADPEAFKKIEAAFEFLNTFLEGQDYAAGDSLTVADIALVATVSTFEVAKFEISKYANVNRWYENAKKVTPGWEENWAGCLEFKKYFE
In the case of B5, in the assay with GstD8, the MAPPIT interaction score was 5.85 (active).

B6: PGRP-LE (protein)
chain: MSESGIKKLSQERTREWLASQEDEELESIAESSVVDSLDYDYTEEEEDADQNTSEEISTMTLGTQIATKKHSIISDTIRDLMNSINSIQTLGNVNISNSTNVHIGNVTNINGNIQIIADGLTQNRRDRRHVSPPRDNAPKTPTHFEDDYQDESEERVRSDVFIRRQKFKIPKELSAIIPRSSWLAQKPMDEPLPLQLPVKYVVILHTATESSEKRAINVRLIRDMQCFHIESRGWNDIAYNFLVGCDGNIYEGRGWKTVGAHTLGYNRISLGISFIGCFMKELPTADALNMCRNLLARGVEDGHISTDYRLICHCQCNSTESPGRRLYEEIQTWPHFYNIEEEEQ
With B6, the MAPPIT interaction score with GstE4 was 0.646; in the assay with PGRP-LE (MAPPIT configuration: N-C), 3.96 (active); with PGRP-LE (MAPPIT configuration: N-N), 4.49 (active); in the assay with Wee1, 2.63 (active).

B7: dmt (protein)
chain: MVRTRPVPCVPSPDVNTATRRNPGRPKKQSIGADLSTTISKPGRPKKLSIGADLTTIRKPGRPKKLGADLTTIIRKPGRPTKLSNKQSLTALNEPECRIRKCVVKIRRIKVKNGVVSEISRNDAPDVDASTFEPARNSTMYIPSKVQKSTQPQNIKENVAGPETSPCQQRIRSKSPSGPAAEISPKKPPRFFHRDQPLTRTRSSVTRNVFDFLSQSQIEDDSDREDPAADIIQRLVKDGKACVMVRSRKIGKPRAKRTAKKVRPVGNRRKVSTKDNEPEPVKVVPKSIEPRLQKPSRSLSTIFEPEEDYSNDSEHGYVQPIEVPVQVHVEPSTSKQAHEGAYSNLARSVMLNQTQAQNPLPSTDRRRELINMARQLVSTPLNRRAPPVTDVSATTTALSPIAHQSPNAVRTAGGKSPWRVSDDSPLPNTFMFGFNNSQMPSYSSDHVQRRHVYVPDSPVEHAENIPHEESICPPLHEQNHDSNANDSNEENRPPPTISKSMSINDQESEENAENFVHLPNPRRTLQKRTPFKDINILEVVTLPSWKKNVTATVSKEITPTRVAPRPMATSSPAQRSQTRSNLFGFDDDFACEDIPRKSTTPSKGIAPTSMSLNREVTPALANRNQTEVNTFGCNEILPCENIPKEKETNTEERTSSSQNLFGFDEFITESQDSPANFTGLSQNVNLHDKLHRLAELRPRDGELPQVSYTSIRSDCLGESHSKQTDIRYMLCSTMIAPPRPAKRKPAAPTARESMGLFRVDQDEPEQSFADKQPRRTYVKERPQRKRKKRVQILYIESESEDEDEQDSHDKSLDSPEKKRHHVKRPRRDIEHEAKLEQFVTSFNKQCEEVEKFPVIIE
Take B7: in the assay with HP6, the MAPPIT interaction score is 4.14 (active).

B8: Nelf-E (protein)
chain: MVYIHFPNNLTEEEQMLQAKYQKLKKKKKALQAHKAPKPEPESSLTLKRPTDARDAREVARKLIKSGAIPAIQKQTKQDQTSFKRPKGQERAKRSTSETTVASYQPFSSTQNDVAQETIISEIIKEEPRRQNLYQHFATERDREERGMPEKVPMDTAQPEKPRAGNTIFVSGNKVTEDFLKKTFNDYGTIVNVSMEIEKSRGFVSFAKPESADRAIAEIHGKNVNGINLQVQLARRQPQIEPINDASSSAVWSSIAASKSQKGSHKDHREMVQYDEDFLL
With B8, the MAPPIT interaction score with Hn was 0.208; in the assay with jbug it was 0.0879.

B9: Gnpnat (protein)
chain: MVQLTEETYLYDPNLLLKLDFHRSPANFKPFISAANPGEPWMKVRPLKDTDYDRGFLQLLSQLTHVGNVNRTQFLTRFSQMKASGDYFVTVIEDTRKNEIIGAASLVIERKFIHNCAVRGRLEDVVVNDTYRGKQLGKLIVVTVSLLAEELGCYKMSLDCKDKLIKFYESLGYVAIPGNSNSMTIRYDEGPTLKRNATSAGSSGTVGDSCQTVSLDFAS
For B9, the MAPPIT interaction score is 5.14 (active) with Gnpnat, -0.259 with Jhbp2 (MAPPIT configuration: N-C) and 0.242 with Jhbp2 (MAPPIT configuration: N-N).

B10: Sas10 (protein)
chain: MDSDGDDYVMSGSDQEYDDEEREILEDLRKQRKKPHDPVQEVLGFSDDDDDDDDDDEEEQQDVAELMRDSDIEGAEDDDRDLPNTMDWGSKRSTYYNTDFVDQDYSSYNAQEEEQARAEEEEAKKIQLRLAKRMSEADFQLDNVEAAPAGSSDDNELSHITKVTSDLAGLSERERRQLMHSESPEFIILTQDFQQHLDEVKNLLKPVLNYVRKHDVPMVPALQYAGLCHTVLTTYCSNVAFYLLLKARRIDVKAHPVIRRLVQLKDLIEELKPRYEEYIRPQLEALLERIEDGDAFTVLDVAQRKAKLQILNKYNDGQQASVSSDDDDNDDDDDAESKEKDLQEEAGEEEEEEDARRGITYQMAKNKGLTPHRKKELRNPRVKHRGKYRKALIRRKGAVRTVRKELQRYGGELSGIKAGVTKSVKFRT
On to B10, for which the MAPPIT interaction score with Hmg-2 is 0.087.

Source of the values: the supplement of paper PMC10105736.
